DUSP1 inh = inhibitors of human MKP-1 phosphatase. P28562. recombinant MKP-1, OMFP hydrolysis fluorescence. inhibition, %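 (compounds tested at a single concentration somewhere between 10 and 100 µM)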. actives 0.15% (n = 65,000);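 active = inhibition above about 50%, limit read from the data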;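 also: 0% = DMSO max control wells and 100% = wells with enzyme stopped by NaOH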
Target sequence (P28562 whole entry, looked up): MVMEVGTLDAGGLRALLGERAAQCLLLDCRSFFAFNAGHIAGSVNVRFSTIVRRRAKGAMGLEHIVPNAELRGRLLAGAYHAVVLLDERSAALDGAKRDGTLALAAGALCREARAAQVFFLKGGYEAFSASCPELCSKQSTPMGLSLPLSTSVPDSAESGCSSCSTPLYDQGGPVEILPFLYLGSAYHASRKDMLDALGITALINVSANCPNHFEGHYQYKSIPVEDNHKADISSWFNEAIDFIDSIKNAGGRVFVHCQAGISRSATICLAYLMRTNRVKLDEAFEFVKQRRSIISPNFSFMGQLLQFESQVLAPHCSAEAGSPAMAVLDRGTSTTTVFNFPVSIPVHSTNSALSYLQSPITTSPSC
TNAP act DEA = activates human TNAP at intermediate phosphate acceptor concentration | P05186 | activation factor at 20 µM | purified TNAP, CDP-star luminescence, 100 mM DEA, 30 min; hits give high values; scale: 0 levamisole-inhibited, 1 vehicle-only enzyme | AID 813 | 64,000 tested, under 10 active;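 active = activation factor of at least 2 at 20 µM, relative to controls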
Cdc25B block = inhibitors of human Cdc25B phosphatase | P30305 | recombinant Cdc25B, OMFP fluorescence Ex485/Em525 | inhibition, %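 (compounds tested at 10 µM final in the well)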 | actives 0.1% (n = 65,000); in the data active = inhibition above about 50%
HePTP inh = blocks human HePTP tyrosine phosphatase; P35236; recombinant HePTP phosphatase activity, OD absorbance; inhibition, % at 20 µM; actives 0.64% (n = 110,000); AID 521; in the data active = inhibition above about 50%;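 also: plate controls were vehicle for no effect and reference inhibitor for full effect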
Hsp90 inh = displaces geldanamycin probe from tumor Hsp90; NCI-N417 lysate Hsp90, Cy3B-geldanamycin FP displacement; AID 429; inhibition, % at 30 µM; P07900; actives 0.35% (n = 64,000);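 active = inhibition above 50%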;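 also: 0% = tracer plus lysate wells and 100% = tracer alone without lysate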
PLAP act = human PLAP activation; P05187; purified PLAP enzyme, luminescent substrate read-out; hits give high values; activation fold at 20 µM; actives 1.2% (n = 96,000); AID 696; in the data active = activation fold above about 2
Starred values were filed as active, the others as inactive; . = no result shown; ! = not active in a repeat. This is a sample that favours compounds with a hit; in the whole collection about 1.5% have one here.

SMILES | DUSP1 inh | TNAP act DEA | Cdc25B block | HePTP inh | Hsp90 inh | PLAP act
O=C(NCc1ccncc1)c1ccc(I)cc1 | . | . | . | -6 | . | .
COc1ccccc1NS(=O)(=O)c1cccc(C(=O)N/N=C(\C)c2ccc(-n3ccnc3)cc2)c1 | . | . | . | . | . | 2*
c1coc(Cn2c(SCc3nc4ccccc4[nH]3)nnc2-c2cnccn2)c1 | 17 | 1 | 3 | 8 | -6 | 2.2*
CC(=O)NC1=NC(=O)/C(=C\c2ccc(Br)o2)S1 | . | . | . | 102* | . | .
CCNC(=S)NNC(=O)c1ccc(OC(F)F)cc1 | . | . | . | . | . | 2.3*
COc1ccc(OC)c(NC(=S)NC(NC(=O)Cc2cccc3ccccc23)C(Cl)(Cl)Cl)c1 (centres undefined) | . | . | . | -10 | . | .
Cc1cccc2sc(NC(=O)c3ccc(S(=O)(=O)N4CCCc5ccccc54)cc3)nc12 | . | . | . | 8 | . | .
CCCc1cc(-c2[nH]ncc2-c2ccc(C(=O)OCC)o2)c(O)cc1O | 26 | 1.1 | -8 | 8 | 41 | 2.1*
Cc1cc(C)nc(SCc2nnc(SCC(=O)Nc3nc(-c4ccccc4)cs3)n2-c2ccccc2)n1 | . | . | . | . | . | 2*
O=C(Nc1cccc(Oc2ccc(C(=O)O)c(C(=O)O)c2)c1)c1ccc(-c2ccccc2)cc1 | . | . | . | 102* | . | .
Cc1scc(C(=O)NNC(=S)NCC2CCCO2)c1C (centres undefined) | . | . | . | . | . | 2.2*
COC(=O)Cc1[nH]nc2c1C(c1cccc(OC)c1OC)C(C#N)=C(N)O2 (centres undefined) | 1 | 1 | -21 | 5 | -1 | 2*
CCOc1cc(/C=C2/C(=O)NC(=O)N(C)C2=O)cc(I)c1O | . | . | . | -9 | . | .
C1CCC(c2nn3c(-c4n[nH]c5c4CCC5)nnc3s2)CC1 | 0 | 1.8 | -1 | 8 | -15 | 2.3*
Cc1[nH]n(-c2ccccc2)c(=O)c1N=Nc1ccccc1Br | . | . | . | 4 | . | .
CCCOc1cccc(C2C3=C(CC(C)(C)CC3=O)Nc3ccccc3N2C(=O)CC)c1 (centres undefined) | . | . | . | 4 | . | .
CCCc1cc(-c2[nH]ncc2-c2ccc3c(c2)OCCCO3)c(O)cc1O | 38 | 1.1 | 2 | 4 | 78* | 2.6*
CCOC(=O)c1c(NC(C)=O)sc2c1CCC(C)C2 (centres undefined) | . | . | . | -8 | . | .
O=C(/C=C/c1ccco1)/C=C/c1ccc(-c2ccc(Cl)c(Cl)c2)o1 | . | . | . | 102* | . | .
Cc1ccc(C)n1Cc1ccc(C(=O)O)cc1 | 3 | 0.8 | -13 | 104*! | -4 | 1.5
CCC(=O)Nc1nc2n(n1)C(c1ccc(OC)cc1)C=C(c1ccccc1)N2 (centres undefined) | . | . | . | . | . | 1.3
CCOc1ccc(S(=O)(=O)Nc2cc(Sc3ncn[nH]3)c3oc(=O)sc3c2)cc1 | 9 | 1 | 20 | 9 | 54* | 1.5
Cc1ccc2oc(Nc3nc(C)cc(C)n3)nc2c1 | 5 | 1.1 | -3 | -2 | -7 | 2.8*
Brc1ccccc1-c1nnc(CSc2nnnn2-c2ccccc2)o1 | -3 | 0.8 | -5 | 6 | -7 | 2.1*
COc1ccc(Br)cc1CN1CCN(C(=O)c2cccc(Cl)c2)CC1 | . | . | . | -9 | . | .
SMILES | DUSP1 inh | TNAP act DEA | Cdc25B block | HePTP inh | Hsp90 inh | PLAP act
CC(=O)CCc1c(C)[nH]c2ccccc2c1=O | 7 | 0.9 | -5 | -6 | 82* | 1
CCOC(=O)Cc1[nH]nc2c1C(C1C=CCCC1)C(C#N)=C(N)O2 (centres undefined) | 30 | 0.9 | -3 | 11 | 1 | 2.1*
CCOc1cc(/C=N/NC(=O)c2cc(-c3ccc(Cl)cc3)n[nH]2)ccc1O | . | . | . | 0 | . | .
CCOC(=O)CNC(=O)c1ccc2[nH]c3c(c2c1)CCCC3 | -1 | 1 | -10 | -1 | -3 | 0.9
O=C1C=CC(=O)C(/C(=C/NCc2ccccc2)[N+](=O)[O-])=C1 | . | . | . | 104* | . | .
Cc1ccc(C)c(-n2nnnc2SCC(=O)c2ccc3c(c2)NC(=O)CO3)c1 | 52* | 0.9 | -6 | 10 | -6 | 1.1
CCCCC(C(=O)NC1CCCC1)N(Cc1ccco1)C(=O)Cn1nnc(-c2ccc(F)cc2)n1 (centres undefined) | . | . | . | . | . | 2.2*
COc1ccc(S(=O)(=O)NCc2ccccn2)c(Cl)c1Cl | -8 | 0.8 | 0 | -1 | -2 | 2.1*
Cc1cc(C)nc(Nc2n[nH]c(-c3ccccc3Br)n2)n1 | 12 | 1.2 | -1 | 6 | -2 | 1.2
Cc1ccc(N=C2NC(=O)/C(=C/c3ccc(O)c([N+](=O)[O-])c3)S2)cc1Cl | . | . | . | 102* | . | .
CC(C)c1cc(N=NC(=N)N)cc(C(C)C)c1O | . | . | . | 8 | . | .
CCc1ccc2nc(NC(=O)c3ccc4c(=O)[nH]c(CN5CCOCC5)nc4c3)sc2c1 | 4 | 0.9 | -12 | 7 | -4 | 2.3*
CCCN1C(=O)/C(=C2\SC(=S)N(CCC(=O)O)C2=O)c2ccccc21 | . | . | . | 1 | . | .
COc1ccc(-c2nn(-c3ccccc3)cc2C(=O)NCCCn2ccnc2)cc1 | 12 | 1.1 | -6 | 1 | -3 | 2.6*
Cc1ccc(-c2nc3cc(Cl)ccc3o2)cc1NC(=O)C(Cl)(Cl)Cl | . | . | . | 53* | . | .
Cc1ccc(C)n1-c1ccc(CC(=O)O)cc1 | . | . | . | 102* | . | .
Cc1ccc(/C=C/C(=O)Nc2nc(-c3ccccc3)c(C)s2)cc1 | . | . | . | -17 | . | .
Nc1nc2ccccc2n1Cc1ccccc1 | . | . | . | -4 | . | .
CC(C)c1ccc(/C=C/C(=O)Nc2ccc(C(N)=O)cc2)cc1 | . | . | . | 104* | . | .
COc1ccccc1NC(=O)c1cc(Cl)ccc1NC(=O)c1ccco1 | 9 | 0.9 | -7 | 2 | 3 | 1
COC(=O)C1CCN(C(=O)COC(=O)c2n[nH]c3ccccc23)CC1 | 3 | 0.9 | -13 | 9 | 1 | .
Cc1csc(NC(=O)CNS(=O)(=O)c2cccs2)n1 | 4 | 1.1 | 0 | 4 | . | 2*
Cn1c(=O)c2c(nc(Br)n2CCCc2ccccc2)n(C)c1=O | 29 | 0.9 | -3 | 5 | -5 | 1
Cc1ccc(NC(=O)c2c(-c3c(F)cccc3Cl)noc2C)cc1 | . | . | . | 6 | . | .
CCn1c(SCC(=O)Nc2nc3ccc(OC)cc3s2)nc2c1c(=O)n(C)c(=O)n2C | 50* | 0.9 | 2 | 3 | -2 | 1.6
SMILES | DUSP1 inh | TNAP act DEA | Cdc25B block | HePTP inh | Hsp90 inh | PLAP act
CCOC(=O)CC1Sc2ccccc2NC1=O (centres undefined) | 6 | 0.9 | 1 | 5 | -4 | 1
COc1c(Cl)ccc(Cl)c1C(=O)Nc1sc2c(c1C(N)=O)CCCC2 | . | . | . | 2 | . | .
Cc1ccc(S(=O)(=O)C(CCC(=O)N2CCOCC2)S(=O)(=O)c2ccc(C)cc2)cc1 | -8 | 1 | -1 | -3 | 88* | 1.6
COc1ccccc1NC(=O)C(=O)NNC(=O)c1ccco1 | . | . | . | . | . | 2.2*
CC(C)(C)C1(C)OC(O)(C(Cl)Cl)CC1=O (centres undefined) | . | . | . | 1 | . | .
Cc1ccccc1/C=N/N1CCN(Cc2ccc(Cl)cc2)CC1 | . | . | . | 105* | . | .
O=C(CSc1nnc(-c2ccccc2F)n1C1CCCCC1)N1CCCC1 | 31 | 0.9 | -19 | 2 | -1 | 1.2
COc1c(Cl)cc(C(=O)Nc2cc(-c3nc4cc(Cl)ccc4o3)ccc2C)cc1Cl | . | . | . | 1 | . | .
COc1cc(NC(=O)c2ccc(C)c([N+](=O)[O-])c2)ccc1NC(=O)c1ccco1 | . | . | . | 5 | . | .
COc1ccccc1C(=O)Nc1ncn[nH]1 | . | . | . | -22 | . | .
Cc1cc([N+](=O)[O-])nn1CC(=O)NNC(=S)Nc1ccc([N+](=O)[O-])cc1 | . | . | . | . | . | 1.1
